From PubChem BioAssay (EPA / NIEHS)
Active and inactive are the calls of the source. Rule for the calls, unless noted: active = hit-call score of the fitted dose curve at least 0.9, where 1 is the maximum; inactive = score below 0.9.

Experiments:
[1] = CEETOX_H295R_11DCORT: CeeTox H295R High-throughput Steroidogenesis Assay for 11-Deoxycortisol (11DCORT) (AID 2283432); settings: actives raise or lower the signal;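 for AC50: human adrenal H295R cells prestimulated with 10 µM forskolin for 48 h; 11-deoxycortisol secreted into the medium measured by LC-MS/MS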
In short: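 H295R cells prestimulated 48 h with 10 uM forskolin, then exposed 48 h to chemical in 0.1% DMSO. 11-Deoxycortisol in medium quantified by HPLC-MS/MS after MTBE extraction; bidirectional fit versus DMSO. MTT viability read in same wells.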

[2] = CEETOX_H295R_OHPREG: CeeTox H295R High-throughput Steroidogenesis Assay for OH-Pregnenolone (OHPREG) (AID 2283434); settings: actives raise or lower the signal
In short: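 Readout: HPLC-MS/MS of 17alpha-hydroxypregnenolone in medium after 48 h chemical exposure of H295R cells pretreated with forskolin. Values fitted bidirectionally relative to DMSO; chemicals reducing viability to 20–70% were retested after 10-fold dilution.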

[3] = CEETOX_H295R_OHPROG: CeeTox H295R High-throughput Steroidogenesis Assay for OH-Progesterone (OHPROG) (AID 2283435); settings: actives raise or lower the signal;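 for AC50: human adrenal H295R cells primed 48 h with 10 µM forskolin; 17alpha-hydroxyprogesterone secreted into medium measured by HPLC-MS/MS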
In short: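 Human adrenocortical H295R cells, passage 10 or lower, were treated with chemical for 48 h after forskolin priming, and hormone output in the medium was quantified by LC-MS/MS.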

[4] = CEETOX_H295R_ANDR: CeeTox H295R High-throughput Steroidogenesis Assay for Androstenedione (ANDR) (AID 2283436); settings: actives raise or lower the signal
In short: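 Steroidogenesis in H295R adrenal cells after 48 h dosing; androstenedione quantified by LC-MS/MS, with DMSO as negative control and baseline for bidirectional curve fitting.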

[5] = CEETOX_H295R_CORTISOL: CeeTox H295R High-throughput Steroidogenesis Assay for Cortisol (AID 2283438); settings: actives raise or lower the signal;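 note: cortisol secreted into medium quantified by LC-MS/MS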
In short: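 Steroidogenesis in H295R, per modified OECD 456: 48 h forskolin (10 uM), then 48 h exposure, 0.1% DMSO. Cortisol by extraction and tandem MS; viability by MTT (570/650 nm); cytotoxic chemicals diluted and re-tested.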

[6] = CEETOX_H295R_DOC: CeeTox H295R High-throughput Steroidogenesis Assay for DOC (AID 2283439); settings: actives raise or lower the signal
In short: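 H295R, fsk 10 uM ×48 h pre, cmpd ×48 h (0.1% DMSO). Media → MTBE extr. → LC-MS/MS, DOC. Bidirectional fit vs DMSO; MTT viability same wells, re-test diluted if <70%.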

[7] = CEETOX_H295R_ESTRADIOL: CeeTox H295R High-throughput Steroidogenesis Assay for Estradiol (AID 2283440); settings: actives raise or lower the signal;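 note: estradiol secreted into medium quantified by LC-MS/MS after dansyl derivatisation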
In short: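 H295R adrenocortical cells were prestimulated with 10 uM forskolin for 48 h, then exposed to test chemical in 0.1% DMSO for 48 h. Medium estradiol was extracted with MTBE, dansyl-derivatized and quantified by HPLC-MS/MS; bidirectional fit versus DMSO.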

[8] = CEETOX_H295R_ESTRONE: CeeTox H295R High-throughput Steroidogenesis Assay for Estrone (AID 2283441); settings: actives raise or lower the signal;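 note: estrone secreted into medium measured by LC-MS/MS after dansyl derivatization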
In short: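 Forskolin-stimulated H295R cells are treated 48 h with chemical, and estrone in the medium is measured by LC-MS/MS. Activity is fitted in both directions relative to DMSO controls, with chemicals diluted until MTT viability reaches at least 70%.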

[9] = CEETOX_H295R_TESTO: CeeTox H295R High-throughput Steroidogenesis Assay for Testosterone (TESTO) (AID 2283457); settings: actives raise or lower the signal;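 for AC50: cells exposed to chemicals for 48 h before medium collection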
In short: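 H295R human adrenal cells in DMEM/F12 with ITS+ and Nu-Serum, exposed to chemicals for 48 h. Testosterone in medium measured by MTBE extraction, reverse-phase HPLC-MS/MS; bidirectional fit versus DMSO baseline. MTT viability checked in same wells.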

[10] = molecular target: Peroxisome proliferator-activated receptor gamma (Homo sapiens) (UniProt P37231); assay: OT_PPARg_PPARgSRC1_1440: Odyssey Thera (OT) 24-hour Protein-Complementation Assay for Peroxisome Proliferator-activated Receptor Gamma/ SRC-1 Co-activator (AID 2283388; active = hit-call score of the fitted dose curve at least 0.9, where 1 is the maximum)
In short: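 HEK293T cells transiently transfected with PPARg and SRC-1 fused via (Gly4Ser)2 linker to split Venus YFP fragments (IFP1/IFP2) were dosed 24 h; fixed, Draq5-stained, imaged at 488/635 nm; nuclear/cytoplasmic fluorescence ratio scored versus DMSO baseline, gain-of-signal.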

Measured: AC50

Chain of Peroxisome proliferator-activated receptor gamma (Homo sapiens) (P37231 whole entry, looked up, the tested form may be a part): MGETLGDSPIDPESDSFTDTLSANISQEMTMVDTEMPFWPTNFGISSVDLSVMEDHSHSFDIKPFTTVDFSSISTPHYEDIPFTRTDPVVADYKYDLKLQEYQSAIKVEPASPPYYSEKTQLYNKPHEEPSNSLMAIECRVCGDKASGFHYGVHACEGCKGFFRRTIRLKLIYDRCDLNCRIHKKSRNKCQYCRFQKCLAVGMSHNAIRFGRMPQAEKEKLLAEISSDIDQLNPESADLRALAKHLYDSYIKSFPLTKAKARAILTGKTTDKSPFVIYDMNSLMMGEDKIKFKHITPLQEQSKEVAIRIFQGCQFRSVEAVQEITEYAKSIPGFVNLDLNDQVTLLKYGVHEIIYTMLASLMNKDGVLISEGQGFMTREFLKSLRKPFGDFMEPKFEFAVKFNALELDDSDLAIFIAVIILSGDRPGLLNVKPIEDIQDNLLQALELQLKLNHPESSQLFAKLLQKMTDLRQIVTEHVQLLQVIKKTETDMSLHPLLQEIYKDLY

CCN(CC)c1ccc(C=O)cc1
active: [6] 59.2 µM
not listed: [10]
inactive: all other assays above

CCN(CC)c1ccc(N=Nc2ccccc2)cc1
active: [1] 10 µM
not listed: [10]
inactive: all other assays above

C[C@]12CC[C@H]3C(=CCc4cc(O)ccc43)[C@@H]1CCC2=O
inactive: [10]
active: [1] 17.8 µM | [2] 3.5 µM | [3] 2.87 µM | [4] 8.03 µM | [5] 13.7 µM | [6] 0.811 µM | [9] 4.29 µM

O=C1C=CC(=O)N1c1ccccc1
inactive: all assays above

Cc1cc(O)c(C(C)(C)C)cc1C(C)(C)C
not listed: [10]
inactive: all other assays above

CCOCOCC
not listed: [10]
inactive: all other assays above

CCN=c1cc2oc3cc(NCC)c(C)cc3c(-c3ccccc3C(=O)OCC)c-2cc1C
active: [10] 4.08 µM

N#Cc1ccccc1O
active: [3] 30.1 µM | [6] 77.7 µM
inactive: [10] | [1] | [2] | [5]

CCn1c2ccccc2c2ccccc21
active: [1] 50 µM | [3] 50 µM | [4] 50 µM | [9] 50 µM
inactive: [2] | [5] | [6]

Oc1ccc2c(c1)CCC2
active: [7] 39.1 µM
not listed: [2] | [3] | [10]
inactive: all other assays above

O=C1c2ccccc2C(=O)c2c(Cl)cccc21
not listed: [10]
inactive: all other assays above

CN1CN(C)CN(C)C1
not listed: [4] | [9] | [10]
inactive: all other assays above
